Results from PubChem BioAssay AID686978 (National Center for Advancing Translational Sciences (NCATS), 2013).
Out of some 420,000 compounds screened, about 64,000 (15%) were called active. About 27% were inconclusive and are not listed. The call rests on the fitted dose curve; in most records, active means well fitted inhibition curve with a large enough effect; inconclusive means small, poorly fitted or top-dose-only effect; inactive means flat fitted curve, though single readings scatter. Not all results are given here. Entries that show only a call come without a potency.

experiment: qHTS for Inhibitors of human tyrosyl-DNA phosphodiesterase 1 (TDP1): qHTS in cells in absence of CPT; conditions: DT40 Tdp1-/- hTDP1 cells, no CPT, ATP luminescence, 48 h; activity change, negative = growth inhibition: at 46.2 µM (top of the series); further: nearly all actives have a fitted effect of over 55% in size
Summary of the method: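 Cells were dispensed at 400 per well, compounds added by pin tool, plates incubated ≥48 hr at 37 °C, then CellTiter-Glo added for 30 min at room temperature before luminescence reading. Line: DT40 Tdp1-/- complemented with hTDP1; camptothecin omitted.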
Potency means the concentration at half of the fitted maximal effect.

Compound | Potency
Cc1cc(C(=O)NCCc2ccc(Cl)cc2)c(C)o1 | inactive
CS(=O)(=O)N(Cc1ccccc1)c1ccc(C(=O)NN=C2CCCCCC2)cc1 | inactive
CC(=O)NC(c1cccc(F)c1)c1nc(-c2cccc(F)c2)cs1 (centres undefined) | inactive
COc1ccccc1OCC(=O)OCc1cc(-c2ccco2)on1 | inactive
O=C(NCCS(=O)(=O)NCc1ccc(Cl)cc1)c1ccccc1 | inactive
Cc1ccc(S(=O)(=O)N2CCN(C(=O)c3ccc(-n4cncn4)c([N+](=O)[O-])c3)CC2)cc1 | inactive
COc1cc(C=NNC(=O)c2cccnc2)ccc1OC(=O)c1ccccc1F | inactive
O=C(COc1cccc(F)c1)Oc1ccc(C(=O)c2ccccc2)cc1 | inactive
CCCn1c(N)c(N(CCOC)C(=O)C2CCCC2)c(=O)[nH]c1=O | inactive
Cc1ccc(-c2nnc(Nc3ccc(C(=O)N(C)C)cc3)c3ccccc23)cc1S(N)(=O)=O | inactive
COc1ccc(C2CC(c3ccccc3)=NN2C(=O)CSc2nccc(=O)[nH]2)cc1 (centres undefined) | inactive
Cc1cc2oc3ccc(NCCC4CCCN4C)cc3c(=O)c2cc1C (centres undefined) | 16.4 µM (active)
Cc1cc(C)c(NC(=S)N2CCCC2C(=O)O)c(C)c1 (centres undefined) | inactive
COC(=O)c1cc(NC(=O)c2nn(C)c(=O)c3ccccc23)cc(C(=O)OC)c1 | 6.51 µM (active)
CC(C)Nc1nc(NCCOc2ccccc2Cl)c2sccc2n1 | 20.6 µM (active)
CS(=O)(=O)N1CCC2(CC1)CN(Cc1ccccc1)C2 | inactive
O=C(NCCN1CCOCC1)/C(=C/c1ccc(F)cc1)NC(=O)c1ccccc1 | inactive
Cc1cc(=O)oc2cc(OC(C)C(=O)Nc3ccc(N4CCOCC4)cc3)ccc12 (centres undefined) | inactive
Cc1cc2[nH]ncc2cc1NC(=S)NC(=O)c1ccccc1 | 18.4 µM (active)
N#Cc1ccc[n+](CC(=O)c2ccc(O)c(O)c2)c1 | inactive
CN(C)c1cccc(C(=O)N2CCC(n3nccc3NC(=O)C3CCOC3)CC2)c1 (centres undefined) | inactive
COc1ccc(NS(=O)(=O)c2ccc(NC(C)=O)cc2)cc1OC | 6.51 µM (active)

Compound | Potency
CC1C(O)CC2C(C(=O)O)=CO[C@@H](O[C@H]3OC(CO)C(O)C(O)C3O)C21 (some centres undefined) | inactive
O=C(NNc1c2ccccc2nc2ccccc12)c1cc2ccccc2cc1O | 18.4 µM (active)
C[C@H]1Cn2cnc(C(=O)N[C@H](C)c3ccccc3)c2C(=O)N1 | inactive
Cc1cc(C)c(C(N)=O)c(Cl)n1 | inactive
CCc1cccc(NC(=O)CCCN2C(=O)C(c3ccccc3)Oc3cccnc32)c1 (centres undefined) | inactive
CN(C)S(=O)(=O)c1cc(C(=O)Nc2ccn(C)n2)c(Cl)cc1Cl | inactive
Cc1cccc(C)c1NC(=O)NC1=CCCN1C | inactive
O=C(NCc1ccco1)c1nc(-c2ccccc2)n(-c2ccccc2)n1 | inactive
Cc1ccccc1N/N=C/c1ccc(N2CCOCC2)cc1 | inactive
Cc1ccc(-n2c(SCC(=O)c3ccccc3)nc3c([nH]c4ccccc43)c2=O)cc1 | 3.66 µM (active)
Cc1ccc2nsnc2c1NC(=O)c1ccccc1[N+](=O)[O-] | inactive
COc1ccccc1N(CC(=O)Nc1ccccc1C(=O)N1CCCC1)S(C)(=O)=O | inactive
CC12CCCCC1=CC(=O)CC2 (centres undefined) | inactive
Cc1cc(NC(=O)CSc2nc(C(C)C)nc3sc4c(c23)CCC(C)C4)no1 (centres undefined) | 23.1 µM (active)
Cc1noc(C)c1-c1ccc(C(=O)NCc2ccncc2)c2occc12 | 8.2 µM (active)
CC(=O)c1sc(NC(=O)CCN2C(=O)C3CC=CCC3C2=O)nc1-c1ccccc1 (centres undefined) | inactive
Cc1ccc(S(=O)(=O)N2CCN(C(=O)COC(=O)CNC(=O)c3ccc(C(C)(C)C)cc3)CC2)c(C)c1 | inactive
O=C(NCCN1CCOCC1)C1CCN(S(=O)(=O)c2ccccc2)CC1 | inactive
O=S(=O)(c1ccc(Br)c2ccccc12)N1CCOCC1 | inactive
Cc1nc(C)c(C(=O)Nc2cccc(C)c2C)o1 | inactive
CC(=O)N[C@H]1[C@H]([C@H](O)[C@H](O)CO)OC(C(=O)O)=C[C@@H]1O | inactive
COC(=O)C1(C)NC(c2ccccc2OC)C2C(=O)N(c3ccccc3)C(=O)C21 (centres undefined) | inactive

Compound | Potency
NC(=O)CC[C@@H]1NC(=O)[C@@H]2CCCN2C(=O)c2cc([N+](=O)[O-])cc(F)c2NCCC[C@@H](C(N)=O)NC1=O | inactive
COc1ccc(/C=N/NC(=O)c2ccc(Cl)cc2)cc1COC(C)=O | inactive
O=c1cc(CO)oc(C(Nc2cccc(C(F)(F)F)c2)c2ccccn2)c1O (centres undefined) | inactive
O=C(NCc1ccccc1)c1ccc(S(=O)(=O)Nc2cccc(C(F)(F)F)c2)cc1 | inactive
Cc1ccc(-c2csc(N3CCN(c4cc5c(cc4Cl)nc(-c4ccncc4)n5CCOCCO)CC3)n2)cc1 | 29.1 µM (active)
O=C(NNC(=O)C1CCCC1)c1ccc(F)cc1 | inactive
N#C/C=C1\Sc2ccccc2C(=O)N1CC(=O)N1CCN(S(=O)(=O)c2ccccc2)CC1 | inactive
COc1ccc(OC)c(C(=O)c2ccc(C(=O)O)cc2)c1 | inactive
COc1ccc2c(C)cc3nnnn3c2c1 | inactive
COc1ccc(N/C=C(\C2OC(=O)c3ccccc32)[N+](=O)[O-])cc1 (centres undefined) | 23.1 µM (active)
CCc1nc(Nc2ccc3nccnc3c2)c2oc3ccccc3c2n1 | 2.31 µM (active)
O=C(COC(=O)COc1cc(Cl)c(Cl)cc1Cl)NC1CC1 | inactive
COc1ccc(NC(C)=O)cc1NC(=O)CN1CCN(c2ccccn2)CC1 | inactive
COc1ccc(CCNS(=O)(=O)c2ccc(C(=O)NCc3ccco3)cc2)cc1OC | inactive
O=C(Nc1ccccc1)O/N=C1/CCCc2occc21 | inactive
COc1cccc(N2C(=O)C3CCCN3C2c2ccc(F)cc2)c1 (centres undefined) | inactive
O=c1cc(CSc2ccc(Cl)cc2)nc(N2CCOCC2)[nH]1 | inactive
OCCC1CN(Cc2cccn2-c2nccs2)CCN1CCc1ccccc1 (centres undefined) | inactive
CC(=O)Nc1ccc(-c2cn3cccnc3n2)cc1 | inactive
Cc1cccc(C)c1NC(=O)CNC(=O)c1c(C)nn(-c2ccccc2)c1C | inactive
